Tgondii IFNg: T. gondii growth inhibition under IFN-gamma. Toxoplasma gondii growth in IFN-gamma-treated host cells; active compounds read low. activity change, negative = inhibition, % (concentration not given with the values). actives 3.8% (n = 69,000); in the data active = activity change below about -70%, passing the limit was not always enough;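 note: host cells are HeLa cells infected with Toxoplasma gondii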
* = called active by the depositor. Only a selection was taken, and hits are over-represented in it overall.

CCc1ccc(NC(=O)N2CCc3nc(-c4ccc(OC)c(OC)c4)sc3C2)cc1 was read as Tgondii IFNg -79*.
CN(C)CC1(O)CCCN(C(=O)CCOc2ccccc2)C1 (stereo not drawn) was read as Tgondii IFNg 5.
COc1ccc(CN(C)C[C@H]2OCCCC[C@@H](C)Oc3ccc(NC(=O)C4CCCCC4)cc3C(=O)N([C@H](C)CO)C[C@H]2C)cc1 was read as Tgondii IFNg 39.
`CNc1nc(C2CCCN(C(C)=O)C2)nc2c1CCN(C(=O)Cc1ccc(F)cc1)C2` (stereo not drawn) gave Tgondii IFNg 12.
Cc1nnsc1-c1nc(-c2ccc(Cl)s2)cs1 was read as Tgondii IFNg -85*.
For Cn1cc(NC(=O)c2cccc(CN3CCC3c3ccc(F)cc3)c2)cn1 (stereo not drawn) the results were Tgondii IFNg -11.
`CO[C@@H]1CCN(C(=O)c2cnc(C)cn2)[C@H]2CN(Cc3ccco3)C[C@@H]12` gave Tgondii IFNg 6.
For COc1ccc(-c2cc(C)nc(C3CCNCC3)n2)cc1 the results were Tgondii IFNg -40.
CC(NC(=O)c1ccc2c(c1)OCCO2)c1nnc2n1CCNCC2 (stereo not drawn) was read as Tgondii IFNg -4.
`CN(C)C(=O)N1CCO[C@@H]2[C@H]1CC[C@H]2OCC1CCOCC1` gave Tgondii IFNg -72*.
For COc1ccccc1-c1nc(C)c(-c2ccc(SCC(=O)OCc3ccccc3)nn2)s1 the results were Tgondii IFNg 0.
For Cc1nc2ccccc2n1CC(O)Cn1c2ccccc2c2ccccc21 (stereo not drawn) the results were Tgondii IFNg -1.
Cc1noc(-c2cc(=O)n(CC(=O)NC3CCCC3)c3ccccc23)n1 was read as Tgondii IFNg 68.
COc1ccc(/C=C/C(=O)N2CCCC(c3nc(C)ncc3Cc3ccccc3)C2)cc1 (stereo not drawn) was read as Tgondii IFNg -5.
Screening C[C@H](CO)N1C[C@H](C)[C@H](CN(C)C(=O)c2ccccc2)Oc2cc(-c3cccc(C#N)c3)ccc2S1(=O)=O returned Tgondii IFNg -69.
`Cn1c(C(=O)N(C2CCCCC2)C2CCCCC2)cc2sccc21` gave Tgondii IFNg 59.
`CC(C)(C)OC(=O)N1CCNC(=O)C1CC(=O)OCCCc1ccccc1` (stereo not drawn) gave Tgondii IFNg -43.
`COC(=O)c1ccc2c(C(=Nc3ccc(N(C)C(=O)CN4CCN(C)CC4)cc3)c3ccccc3)c(O)[nH]c2c1` gave Tgondii IFNg -78*.
Screening O=C(Nc1cccc(N2CCC(NCCc3ccccc3C(F)(F)F)CC2)c1)c1ccncc1 returned Tgondii IFNg 5.
COc1ccccc1N1C(=O)CN(NC(=O)C(c2ccccc2)c2ccccc2)C1=O was read as Tgondii IFNg -12.
`COc1ccc(C(=O)N2CCc3c([nH]c4ccccc34)C2c2ccc(SC)cc2)cc1` (stereo not drawn) gave Tgondii IFNg -105*.
For CC(O)Cn1cnc2c(F)cccc2c1=O (stereo not drawn) the results were Tgondii IFNg 2.
Cc1cnc(C(=O)N2CCCn3cnc(CN(C)C(C)C)c3C2)cn1 was read as Tgondii IFNg -20.
For c1ccc2c(NC3=NCCCCS3)cccc2c1 the results were Tgondii IFNg -15.
For CC(=O)Nc1cccc(-c2cnn3cccnc23)c1 the results were Tgondii IFNg -50.
For Cc1ccc(-c2cn[nH]c2C2CCCN(C(=O)c3ccc[nH]3)C2)cc1 (stereo not drawn) the results were Tgondii IFNg -92*.
CCOc1cccc(C2c3[nH]c4ccccc4c3CCN2C(=O)CCc2ccccc2)c1 (stereo not drawn) was read as Tgondii IFNg inactive.
Screening C=CCN1CC(C(=O)N2CCN(CC(=C)C)CC2)CC1=O (stereo not drawn) returned Tgondii IFNg -5.
For CCOCC12CCCOC1CCN(C(=O)C1=CCCC1)C2 (stereo not drawn) the results were Tgondii IFNg 26.
`CCN1CCC2(CC1)OC(=O)C(C)=C2C(=O)Nc1ccc(F)cc1F` gave Tgondii IFNg 138.
Screening O=C(c1cccs1)N1CCc2c([nH]c3ccccc23)C1c1ccc(F)cc1 (stereo not drawn) returned Tgondii IFNg inactive.
Screening COc1ccc(OC)c(S(=O)(=O)Nc2cccnc2Sc2ccc(C)cc2)c1 returned Tgondii IFNg -43.
For COC(=O)c1c(NCCO)c2cccc(Cl)c2[nH]c1=O the results were Tgondii IFNg 3.
`CCOC(=O)c1c(NCc2ccc(F)cc2)c2ccc(Cl)cc2[nH]c1=O` gave Tgondii IFNg -22.
For CNC(=O)c1ccc(-c2nc(CN3CCN(S(=O)(=O)c4ccc(C)cc4C)CC3)c(C)o2)cc1 the results were Tgondii IFNg -66.
For Cn1c(C#N)ccc1-c1ccc2c(c1)C(C)(C)OC(=S)N2 the results were Tgondii IFNg -83*.
For O=C(Nc1ccc(F)c(Cl)c1)c1c(O)c2cccnc2n(-c2ccc(F)cc2)c1=O the results were Tgondii IFNg 84.
Screening Cc1cc2nnc(-c3ccc(C(F)(F)F)cc3)n2[nH]1 returned Tgondii IFNg 64.
Screening CCOC(=O)c1cc(-c2nc(-c3ccccc3)cs2)c(C)nc1C(F)(F)F returned Tgondii IFNg -36.
For Cc1ccc(C(=O)Nc2ccc(-c3nc(Cn4nc(C)c(C)c4C)c(C)o3)cc2)cc1 the results were Tgondii IFNg -88*.
Screening c1ccc(-c2[nH]cnc2-c2cccc(-n3cccn3)c2)cc1 returned Tgondii IFNg -95*.
Cc1ccc(NC(=O)c2c(O)c3ccccc3n(-c3ccccc3)c2=O)cc1C was read as Tgondii IFNg 64.
Screening CCOC[C@@]12COC[C@@H]1CN(Cc1ccc3c(c1)OCO3)C2 returned Tgondii IFNg 248.
Screening Cc1oc(-c2ccc(Cl)cc2)nc1Cn1c(=O)c2cccnc2n(-c2ccccc2)c1=O returned Tgondii IFNg 12.
For CCc1nc(-c2cccc(C)c2)c(-c2ccnc(NC(=O)c3ccccc3)c2)s1 the results were Tgondii IFNg -81*.
`CC(=O)N1C(Cn2cccn2)CC2CN(C(N)=O)CCC21` (stereo not drawn) gave Tgondii IFNg -20.
Cc1cnn(Cc2ccc(Cl)cc2)c1NC(=O)c1cc(-c2cnn(C)c2C)on1 was read as Tgondii IFNg -14.
CCOc1ccccc1-c1nc(Cc2noc(-c3ccccc3)n2)c(C)o1 was read as Tgondii IFNg -101*.
`CC(C)n1cnc2c(-c3cccnc3)nc(C3CCN(Cc4ccccn4)CC3)cc21` gave Tgondii IFNg -35.
Screening Cc1ccc2c(c1C)-n1cccc1C1(CCN(S(=O)(=O)c3cccc(Cl)c3C)CC1)N2 returned Tgondii IFNg -2.
Screening COCC(=O)N1Cc2cnn(C)c2C(COCC2CC2)C1 (stereo not drawn) returned Tgondii IFNg -2.
For C[N+](C)(C)[C@@H](Cc1c[nH]c(=S)[nH]1)C(=O)O the results were Tgondii IFNg 4.

Screening results (PubChem)
